# Records with an inconclusive call do not appear. Where a call stands in place of a potency, no number is given. The source made the active and inactive calls. The call rests on the fitted dose curve; in most records, active means well fitted inhibition curve with a large enough effect; inconclusive means small, poorly fitted or top-dose-only effect; inactive means no such curve, though single readings can be large or run the other way.
# Assay: HTS Assay for Allosteric Antagonists of the Human D2 Dopamine Receptor: Hit Validation in HTRF (AID 624455);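 further: stable D1 dopamine receptor cell line scored for blocking the D1 response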
# Settings: Cells stably expressing D1 dopamine receptor, inhibition mode; series mostly up to 46.1 µM
# Procedure, shortened: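 Validation of hits used D1 receptor stably expressed in cells with HTRF detection of response inhibition; origin screen measured calcium flux following EC80 dopamine in a force-coupled, inducible Hek293 Trex D2 cell line.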
row,SMILES,Potency
1,CCCn1c(=O)c2c(ncn2C)n(CCC)c1=O,inactive
2,NC1(C(=O)O)CCCCC1,inactive
3,CCN(CC)CCCCCCCCOC(=O)c1cc(OC)c(OC)c(OC)c1,inactive
4,CC1CNCCN1S(=O)(=O)c1cccc2cnccc12 (stereo unspecified),inactive
5,Clc1nccc2c1ccc1ccccc12,inactive
6,NCCS(=O)O,inactive
7,N[C@@H](Cc1c[nH]c2ccccc12)C(=O)O,inactive
8,CN(C)C(=O)/N=N/C(=O)N(C)C,inactive
9,O=[N+]([O-])c1cccc2cn[nH]c12,inactive
10,C=C1C(=O)O[C@@H]2[C@H]3O[C@]3(C)CCC=C(C)CC[C@@H]12,inactive
11,NCCCCN=C(N)N,inactive
12,Nc1ccc(-c2ccc3ccccc3n2)cc1,inactive
13,C=CCn1c(=O)c2c(nc(-c3ccc(S(=O)(=O)O)cc3)n2C)n(C)c1=O,inactive
14,Nc1ncnc2c1ncn2C1CCCO1 (stereo unspecified),inactive
15,Oc1ccc(Cn2cc[nH]c2=S)cc1,inactive
16,CNC(=O)c1cc2c(cn1)[nH]c1ccccc12,inactive
17,CSC(N)=NCCC[C@H](N)C(=O)O,inactive
18,NC(C(=O)N[C@@H]1C(=O)N2C(C(=O)O)=C(Cl)CS[C@H]12)c1ccccc1 (stereo partly specified),inactive

row,SMILES,Potency
1,CC1=C(C(=O)O)N2C(=O)[C@@H](NC(=O)C(N)C3=CCC=CC3)[C@H]2SC1 (stereo partly specified),inactive
2,COc1ccccc1N1CCN(CCCNc2c(C)c(=O)n(C)c(=O)n2C)CC1,inactive
3,CNc1cc(NS(=O)(=O)c2ccc(N)cc2)nc(NC)n1,inactive
4,NC(N)=NC(N)=Nc1cccc(Cl)c1,inactive
5,O=C(O)C1CN(CCCP(=O)(O)O)CCN1 (stereo unspecified),inactive
6,Nc1ccc(-c2nc3ccc(-c4nc5ccc(N)cc5[nH]4)cc3[nH]2)cc1,inactive
7,O=C(O)Cc1c[nH]c2ccc(O)cc12,inactive
8,CCN(CC)CCOC(=O)c1cc(Cl)c(N)cc1OC,inactive
9,CSC(=N)N,inactive
10,N#CC(C#N)=C(N)/C(C#N)=C/c1ccc(O)cc1,inactive
11,CCCCOC(=O)NS(=O)(=O)c1sc(CC(C)C)cc1-c1ccc(Cn2c(CC)nc3c(C)cc(C)nc32)cc1,inactive
12,COc1cc2c(CCNC(C)=O)c[nH]c2cc1O,inactive
13,N[C@@H](Cc1ccc(O)c(I)c1)C(=O)O,inactive
14,N[C@@H](CCCC(=O)O)C(=O)O,inactive
15,NS(=O)(=O)c1cccc2c1c([N+](=O)[O-])cc1nc(O)c(O)nc12,inactive
16,O=C(O)c1ccccc1Nc1cccc(OCc2ccc3ccccc3n2)c1,inactive
17,NC(N)=N[C@@H](CCC(=O)O)C(=O)O,inactive
18,Oc1cc(O)c2c(c1)O[C@H](c1ccc(O)c(O)c1)[C@@H](O)C2,inactive
